From PubChem
TRPV1 ag: activates the human vanilloid receptor TRPV1. TRPV1-expressing cells, Fluo-8 calcium influx, agonist mode. activation, % at 8.33 µM. actives 0.19% (n = 320,000). AID 540275; in the data active = activation above about 80%; inconclusive = between about 30% and that limit; note: 0% is about no effect
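Cells expressing TRPV1 were dye-loaded with Fluo-8 and read kinetically: 10 s baseline, 3 min after compound (agonist portion), then 2 min after EC20 capsaicin (allosteric enhancer portion). Calcium-bound dye fluorescence at 480/520 nm.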
TRPV1 potentiator: enhances activation of the human vanilloid receptor TRPV1; TRPV1-expressing cells, Fluo-8 calcium influx, capsaicin EC20 potentiation; Q8NER1; actives 0.02% (n = 320,000); potentiation, % at 8.33 µM; in the data active = potentiation above about 80%; inconclusive = between about 30% and that limit; note: 0% is about no effect
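Cells expressing TRPV1 were dye-loaded with Fluo-8 and read kinetically: 10 s baseline, 3 min after compound (agonist portion), then 2 min after EC20 capsaicin (allosteric enhancer portion). Calcium-bound dye fluorescence at 480/520 nm.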
KCNH2 3.1 block: KCNH2 3.1 (human) potassium channel inhibition. U2OS KCNH2 3.1, thallium flux FluxOr; active compounds read low. activity change, % (tested at about 1.8 µM). actives 0.95% (n = 340,000);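 active = maximum activity change below -70%; inconclusive = maximum activity change from -70% to -50%; inactive = maximum activity change above -50%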;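 note: thallium influx rate constant from kinetic fluorescence after stimulation buffer; % is set by controls: 0 for no effect and ±100 for the full control effect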
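Steps: virus added to U2OS suspension (4 h, RT, dark); medium with 10% FBS added, cells plated, 37 C overnight; FluxOr/Red40 loading buffer 45 min RT; stimulation buffer, 2 min kinetic read; rate constant normalized.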
hERG WT inh: inhibitors of human wildtype KCNH2 potassium channel; actives 0.37% (n = 340,000); U2OS, BacMam KCNH2, thallium flux FluxOr; active compounds read low; activity change, % at 1.84 µM; AID 720551;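 active = maximum activity change below -70%; inconclusive = maximum activity change between -70% and -50%; inactive = maximum activity change above -50%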; note: % is set by controls: 0 for no effect and ±100 for the full control effect
Target sequence (Q12809 whole entry, looked up): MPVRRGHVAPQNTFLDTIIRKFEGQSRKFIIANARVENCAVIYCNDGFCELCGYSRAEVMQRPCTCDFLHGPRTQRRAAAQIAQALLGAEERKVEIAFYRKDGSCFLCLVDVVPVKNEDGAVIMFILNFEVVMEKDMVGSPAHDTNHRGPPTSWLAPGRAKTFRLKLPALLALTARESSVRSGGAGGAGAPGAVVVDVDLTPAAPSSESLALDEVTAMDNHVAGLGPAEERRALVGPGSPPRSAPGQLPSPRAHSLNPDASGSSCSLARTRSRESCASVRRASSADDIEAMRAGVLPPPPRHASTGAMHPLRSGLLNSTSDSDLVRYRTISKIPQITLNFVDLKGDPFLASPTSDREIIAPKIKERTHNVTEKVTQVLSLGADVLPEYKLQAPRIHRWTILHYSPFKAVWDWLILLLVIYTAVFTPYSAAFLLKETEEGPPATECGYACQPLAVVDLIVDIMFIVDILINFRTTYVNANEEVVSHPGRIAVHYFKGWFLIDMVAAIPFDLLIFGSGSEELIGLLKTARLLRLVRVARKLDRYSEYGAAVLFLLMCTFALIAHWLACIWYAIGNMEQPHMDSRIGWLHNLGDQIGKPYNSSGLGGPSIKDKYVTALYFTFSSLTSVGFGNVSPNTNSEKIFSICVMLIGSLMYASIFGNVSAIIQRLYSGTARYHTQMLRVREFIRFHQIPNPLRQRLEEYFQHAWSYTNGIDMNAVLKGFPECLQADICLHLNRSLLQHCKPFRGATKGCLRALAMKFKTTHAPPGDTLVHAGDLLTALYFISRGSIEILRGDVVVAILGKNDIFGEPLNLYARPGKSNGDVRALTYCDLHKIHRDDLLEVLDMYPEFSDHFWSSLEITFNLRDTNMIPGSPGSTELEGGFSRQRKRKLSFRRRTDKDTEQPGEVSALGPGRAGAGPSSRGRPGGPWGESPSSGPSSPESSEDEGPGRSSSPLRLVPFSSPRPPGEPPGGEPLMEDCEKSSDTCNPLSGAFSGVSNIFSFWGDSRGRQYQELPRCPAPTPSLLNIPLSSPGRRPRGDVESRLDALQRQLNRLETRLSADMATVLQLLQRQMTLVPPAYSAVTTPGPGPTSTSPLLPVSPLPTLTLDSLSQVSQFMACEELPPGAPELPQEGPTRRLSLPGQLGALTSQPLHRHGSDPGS
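U2OS cells transduced with wild-type KCNH2 virus are loaded with FluxOr dye for 45 min, and thallium flux is measured in kinetic reads before and after stimulation buffer. Rate constants are normalized to DMSO controls.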
Active calls of the source: *; i = inactive; u = inconclusive; x = no result given. Most compounds without a hit are left out; they make up all but 1.2% or so of the library.

SMILES | TRPV1 ag | TRPV1 potentiator | KCNH2 3.1 block | hERG WT inh
COc1ccc(CNC(=O)COC(=O)c2cc(-c3cccs3)nc3ccccc23)cc1OC | 88.0* | -19.0 | -3.3 | -5.2
CCCCOc1ccc(C(C)NC(=O)CCS(=O)(=O)Cc2ccccc2Cl)cc1 (stereo unspecified) | 2.8 | 0.0 | -31.9 | -11.7
CCCCCOC(=O)C1=C(C)NC(=O)NC1c1ccccc1 (stereo unspecified) | -2.4 | 3.1 | 7.7 | 3.2
O=C(NCCC1=CCCCC1)c1ccc(Cl)c(S(=O)(=O)N2CCOCC2)c1 | 81.8* | -13.0 | 0.9 | -2.8
CCOP(=O)(OCC)C(Nc1ccccc1)c1ccco1 (stereo unspecified) | 3.2 | -7.5 | -118.1* | -4.4
COc1cc(CN2CCC(Oc3cc(C(=O)NC4CC4)ccc3OC)CC2)cc(OC)c1 | 1.3 | -4.8 | -28.2 | -17.9
CCN1CCc2nc3ccccc3c(C(=O)Nc3ccc(F)cc3)c2C1 | -0.4 | -7.9 | -82.6* | u
COc1cc(CN2C(=S)NC(C)(C)CC2(C)O)cc(OC)c1 (stereo unspecified) | -2.2 | 8.8 | 2.3 | -14.0
COc1ccc(C2CCc3cc4c(cc3C2=NOC(C)=O)OCO4)cc1OC (stereo unspecified) | x | x | 1.9 | -12.6
COc1ccc(/C=C/C(=O)NCCCN2CCOCC2)cc1 | -0.1 | -2.6 | 4.7 | -1.9
CCN1CCN(C(CNS(=O)(=O)c2cccs2)c2cccnc2)CC1 (stereo unspecified) | -0.1 | 6.6 | -461.8* | 16.0
COc1ccc(-c2nc[nH]c2[N+](=O)[O-])cc1 | 1.8 | -0.3 | -6.3 | 3.7
CC(=O)Nc1ccc(NC(=S)NC(=O)c2cc3ccccc3o2)cc1 | 1.9 | -3.9 | -1.6 | -4.9
CCc1cc2c(CN3CCN(Cc4ccccc4)CC3)cc(=O)oc2cc1O | 3.2 | 3.1 | -0.2 | 15.4
O=C(COC(=O)c1cnc(Cl)c(Cl)c1)Nc1ccc(S(=O)(=O)N2CCCC2)cc1 | 9.4 | -2.1 | -96.8* | 17.8
CCCCCC1CC(CC(=O)Nc2ccc([N+](=O)[O-])cc2)C(=O)O1 (stereo unspecified) | 2.2 | -2.9 | -71.3* | x
CC(C)CCN1CCN(CC(c2ccccc2)c2ccccc2)CC1CCO (stereo unspecified) | 12.0 | -15.6 | -73.5* | -19.2
CCOC(=O)c1c(C)[nH]c(C(=O)N/N=C\c2ccccc2O)c1C | 1.1 | 19.7 | -7.3 | 24.3
O=C(NC(=S)Nc1cc([N+](=O)[O-])ccc1Cl)c1ccccc1 | 7.9 | -6.9 | -154.0* | -168.4*
CC1=Nc2nc(N3CCCCC3)c(C#N)c3c4c(nc(c23)N1)N(c1ccc(C(C)C)cc1)C(=O)C4 | 0.4 | 4.2 | -16.9 | 0.4
Cc1ccc(C(=O)NC(=S)Nc2ccc(CN3CCCCC3)cc2)c(C)c1 | 0.4 | -0.7 | -72.7* | 27.3
CC(C)c1ccc(/C=C/C(=O)N2CCCCCC2)cc1 | u | 0.2 | -1.7 | -1.7
O=C(CC(=O)c1cccs1)c1ccncc1 | x | x | 1.9 | -0.3
Cc1cc(NC(=O)CCCN2C(=O)c3cccnc3C2=O)no1 | -4.3 | u | 10.2 | -8.4
CCC(C)(C(=O)NC1CCCC1)N(C)C(=O)c1ccccn1 (stereo unspecified) | 5.4 | 88.7* | 10.6 | -1.6
SMILES | TRPV1 ag | TRPV1 potentiator | KCNH2 3.1 block | hERG WT inh
O=C(Nc1ccccc1)c1cc(-c2ccccc2Cl)no1 | 84.9* | -6.3 | -12.5 | 16.1
Cc1ccc(S(=O)(=O)N2CCN(CC(=O)N/N=C\C(Cl)=C\c3ccccc3)CC2)cc1 | 11.6 | -2.3 | -196.9* | -130.1*
CC(=O)c1cccc(NC(=S)NCc2ccccc2)c1 | u | 1.2 | 15.2 | -1.1
O=C(NN=C1CCCC1)c1ccn[nH]1 | 5.0 | -4.3 | -200.1* | -135.7*
Cc1cc2cc(CN(Cc3ccc4c(c3)OCO4)Cc3nnnn3C3CCCC3)c(=O)[nH]c2cc1C | -0.1 | 25.2 | -10.6 | 1.5
O=C1CCC2(CCCC2)c2ccccc21 | x | x | 2.7 | 8.8
Cc1ccc(NC(=O)c2ncn(CC(=O)N[C@H](C)c3cccc4ccccc34)n2)cc1C | x | x | -15.4 | 1.6
COc1cccc(/C=N/NC(=O)c2nnn(-c3nonc3N)c2CN(C)C2CCCCC2)c1 | x | x | -16.7 | 15.1
O=C(NCCC1=CCCCC1)c1ccc(Cl)c(S(=O)(=O)N2CCCCC2)c1 | u | -1.4 | 13.9 | 12.0
O=C(CN1CCCCCC1)NCc1ccccc1 | 1.3 | -23.2 | -4.1 | 4.4
CCOc1cccc(CN2CCC(n3nccc3NC(=O)c3ccc4c(c3)OCO4)CC2)c1 | 2.3 | -8.8 | -5.3 | 18.7
Fc1ccc(-n2cc(CNCCc3cccnc3)c(-c3ccccc3Cl)n2)cc1 | 22.7 | -12.3 | -73.6* | 70.5
CCN1CCN(c2ccc(S(=O)(=O)N3CCCCC3)cc2NC(=O)/C=C/c2ccc([N+](=O)[O-])cc2)CC1 | -6.3 | -2.0 | -75.9* | -43.3
Cc1ccc(S(=O)(=O)c2nnn3c2nc(NC2CCN(Cc4ccccc4)CC2)c2ccccc23)cc1C | 2.8 | 3.4 | -81.0* | -12.6
COC(=O)C(NC(=O)c1ccccc1C)(Nc1ncc(S(=O)(=O)c2ccc([N+](=O)[O-])cc2)s1)C(F)(F)F (stereo unspecified) | 2.4 | 8.3 | -1.3 | -1.1
O=C(O)c1cc(O)ccc1NC(=O)c1cccc2ccccc12 | -6.4 | -5.3 | -10.3 | -11.5
CCc1ccc2c(CN3CCN(S(=O)(=O)c4ccccc4F)CC3)cc(=O)oc2c1 | x | x | -74.6* | -14.2
COc1ccc(C(=O)NC2CC2)cc1OC1CCN(Cc2cnn(C)c2C)CC1 | -0.6 | -0.7 | -2.7 | 5.2
COc1cccc(NC(=O)CSc2nnc(-c3ccoc3C)n2-c2ccccc2)c1 | 24.1 | -6.7 | -15.6 | -41.4
Cc1csc(NC(C)c2nc3cc(Cl)c(Cl)cc3n2CCCO)n1 (stereo unspecified) | x | x | -80.1* | -8.8
Cc1ccc(NC(=O)CCN2CCC(Cc3ccccc3)CC2)cc1 | 5.5 | -3.9 | -124.2* | 11.1
Cc1ccc(OCC(O)CN2CCN(CC(O)COc3ccc(C)cc3)CC2)cc1 (stereo unspecified) | 6.8 | -8.7 | u | -9.2
CCOC(=O)c1c(C)[nH]c(C(=O)N/N=C/c2cc([N+](=O)[O-])ccc2O)c1C | 0.1 | u | -70.1* | -21.2
COc1ccc2c(Cl)c(C(=O)NCCCn3ccnc3)sc2c1Cl | 1.4 | 16.5 | -16.2 | -8.6
O=C(Nc1ccc(C(=O)N2CCCCC2)cc1)c1ccccc1Br | x | x | 13.0 | 8.3
CC(C)N(Cc1ccccc1)C(=O)C1CCCN(c2ncnc3c2nc2n3CCCCC2)C1 (stereo unspecified) | u | -12.4 | -98.1* | -6.0
Oc1ccc(Cl)cc1CNc1cnc2ccccc2c1 | 0.1 | 23.3 | 30.8 | -223.6*
CC1CCC(N2CCN(c3ccc([N+](=O)[O-])cc3)CC2)CC1 (stereo unspecified) | 2.6 | -22.4 | -111.6* | u
COc1ccc(N2CCC(CNC(=S)Nc3ccc(C)cc3C)C2)cc1 (stereo unspecified) | 2.8 | -5.2 | -6.9 | -3.4
